Results on one compound are retold here after PubChem BioAssay AID434992 (The Scripps Research Institute Molecular Screening Center, 2010).

SMILES strings stand for the structures. Calls of active or inactive are those of the source. No rule for the calls is given here.

The nature of the test: PubChem AID 434992. Conditions: HT29 viability, CellTiter-Glo ATP luminescence; series mostly up to 40 µM.

For the compound `FC(F)(F)c1ccc2c(c1)Nc1ccccc1S2`, the compound was called inactive.
